Source: PubChem
The entries come from a sample that favours hits as a whole.
KDM5B inhibitor – Primary screen for KDM5B Histone Demethylases FDH-coupled qHTS; Lysine-specific demethylase 5B (Homo sapiens), Q9UGL1; KDM5B demethylase, FDH-coupled NADH fluorescence (FDH is formaldehyde dehydrogenase); Potency, µM (top dose mostly 57.7 µM), hits mostly inhibitors; 220,000 tested, 2.6% active; active = well fitted inhibition curve with a large enough effect; note: 0% is about no effect; nearly all actives have a fitted effect of over 70% in size
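Compound dilutions met 200 nM (final) KDM5BΔAP for 10 min at room temperature before substrate addition. The substrate mix held 12.5 µM H3K4me3 with cofactors 25 µM α-ketoglutarate and 50 µM Fe²⁺. NADH signal gain over 30 min defined activity.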
Active calls of the source: *; i = inactive. Potency is the fitted concentration of half-maximal effect.

SMILES	KDM5B inhibitor
CC(C)n1cc(CN2CCC3(CC2)CC(C(=O)N2CCOCC2)N(C)C3)c2ccccc21 (configuration not stated)	i
Cc1cccc(CNC(=O)c2c(C)noc2-c2ccccc2Cl)c1	i
CCCCN1C(=O)C(=O)N(Cc2ncc(-c3ccc(F)cc3)o2)C1=O	i
O=C(c1ccoc1)N1CCC2(CC1)CN(c1ccncn1)CC2CO (configuration not stated)	i
Cc1ccccc1N1CCN(C(=O)c2cc3n(n2)CC(c2ccc(Cl)cc2)OC3)CC1 (configuration not stated)	i
O=C1Cc2c(-c3ccccc3)n[nH]c2CN1CCc1ccncc1	i
CC(C)C(=O)NC(Nc1cccc2ccccc12)C(Cl)(Cl)Cl (configuration not stated)	i
O=C(Nc1cccc(F)c1)N1Cc2[nH]cnc2C[C@H]1c1nc(-c2ccncc2)no1	i
COc1cc(NC(=O)C2CC(=O)N(c3n[nH]c4cccc(F)c34)C2)cc(OC)c1OC (configuration not stated)	i
COc1nc2cc(C)ccc2cc1-c1noc(-c2cccs2)n1	i
COc1ccc(Cn2cc(C(=O)c3ccc(F)cc3)c(=O)c3cc4c(cc32)OCCO4)cc1	i
Cc1ccc(CN2CC[C@H](c3nnc(-c4cccnc4)o3)C2)cc1	i
Cc1ccc(CCNC(=O)c2cc3n(n2)CC(c2ccc4c(c2)OCO4)OC3)cc1 (configuration not stated)	25µM*
CC1(CCCCc2ccccc2)COc2ccc(C(=O)NCCN3CCOCC3)cc2N1 (configuration not stated)	35µM*
O=C(CCc1ncc(-c2ccccc2)o1)N1CCc2ccccc21	i
O=S(=O)(Nc1nc2ccccc2nc1NCc1ccccc1Cl)c1cccs1	i
COc1cccc(S(=O)(=O)Nc2c(NC3CCCC3)c3ccccc3oc2=O)c1	i
O=C1CC(c2noc(-c3ccccc3)n2)CN1c1ccc(Cl)cc1 (configuration not stated)	i
C=CCn1c(SCC(=O)O)nc2c1c(=O)[nH]c(=O)n2C	i
Cc1cc(Nc2ccc(F)c(F)c2)n2nc(-c3ccco3)nc2n1	i
CCOc1ccccc1NC(=O)/C=C/c1ccc2ccccc2n1	i
CC(C)C(=O)N1CCC(C(=O)Nc2cccc(OCC3CCCO3)c2)CC1 (configuration not stated)	i
Cc1ccc(C(=O)N2CCC3(CC2)N=C(c2ccc(C)cc2)NO3)cc1	i
Nc1nc(Nc2ccccc2)sc1C(=O)c1ccc(Cl)cc1	i
O=C(NCCCN1CCCCC1)c1cccnc1N1CC2CC(C1)[C@H]1CCCC(=O)N1C2 (some centres not stated)	28µM*
SMILES	KDM5B inhibitor
O=C(Nc1ncc(-c2cccc(F)c2)c2c1OCC2)c1c[nH]c2ccccc12	i
CC(=O)Nc1ncc2c(n1)CC(c1ccc(N(C)C)cc1)CC2=O (configuration not stated)	i
CCOc1ccccc1NC(=O)c1cc2c(N3CCSCC3)nc(C)cn2n1	28µM*
O=C(Nc1ccc(I)cc1C(F)(F)F)c1ccc2ccccc2c1	i
COC(=O)C1C(=O)CC(C)(O)C(C(=O)OC)C1c1ccc(C)cc1 (configuration not stated)	i
O=C(COC(=O)CCc1c[nH]c2ccccc12)NCC(F)(F)F	i
Cc1cc(C[C@@H]2COC[C@@H]2NC(=O)c2ccccc2-c2ccc(F)cc2)on1	i
COc1ccc(C2Cn3nnc(-c4noc(-c5ccccc5Cl)n4)c3CO2)cc1 (configuration not stated)	i
COc1ccccc1-c1nc(S(=O)(=O)c2ccc3c(c2)OCCO3)c(NCCCN(C)C)o1	i
O=C(c1cccnc1)N1CCN(C(=O)c2nnn3c2COC(c2ccc(Cl)cc2)C3)CC1 (configuration not stated)	i
CN(C)Cc1nnc(C2CC(NC(=O)c3cc(-c4cccn4C)n[nH]3)C2)n1C (configuration not stated)	i
COc1cccc(C(=O)N2CCC(C(=O)N[C@@H]3CCOC[C@H]3OC)CC2)c1	i
CC1CC1C(=O)NC1CCC(c2ccccc2)CC1 (configuration not stated)	i
Cc1cccc(N2CCN(C(=O)CC3CCCCN(Cc4ccccc4)C3=O)CC2)c1 (configuration not stated)	i
COc1ccc(C(=O)N2CC[C@@H]3CN(c4cnccn4)[C@@H]3C2)c(OC)n1	32µM*
Cc1ccc(OC(=O)N2CCC(COc3ccc4c(cnn4CCC(=O)O)c3)CC2)cc1	i
COc1ccc(C(=O)N[C@@H]2CCC[C@@H]2C(=O)NCc2ccc(C)c(C)c2)cc1	i
CN(C)c1ccc(-c2nnnn2[C@H]2CO[C@H]3[C@@H]2OC[C@@H]3NC(=O)Nc2ccc(Oc3ccccc3)cc2)cc1	13µM*
Cc1ccc(-c2noc(CSc3nnc4ccccn34)n2)cc1F	i
O=C1Nc2ccc(-c3cccs3)cc2C(=O)N2CC[C@H](NS(=O)(=O)c3ccc(Cl)cc3)C[C@@H]12	32µM*
COc1ccc(C(=O)NCC(=O)N2CCCCCCNC(=O)CC2c2ccccc2)cc1 (configuration not stated)	i
COC(=O)c1cc(NC(=O)c2nc3ccccc3nc2N2CCCCC2)cc(C(=O)OC)c1	i
CCCCCc1ccc(C(=O)CC)cc1	i
CCCc1nc(SCC(=O)N2CCOCC2)c2c(C)c(C)sc2n1	i
COc1ccc(C(=O)NC2CCCCC2)cc1	i
SMILES	KDM5B inhibitor
CN(C)CCNC(=O)c1ccc2c(c1)C1(CCCN(CC3CC3)C1)CN2C (configuration not stated)	35µM*
O=C(Nc1cccc(Cl)c1)c1cnc2c(c1)N(Cc1ccccc1)CCC2	35µM*
CCOc1ccccc1C(=O)N(Cc1c(F)cccc1Cl)c1ccccn1	i
Cc1cc(N(CCO)CCO)nc(NCc2ccccc2)n1	i
CCc1ccccc1CN1CCC2(Cc3ccccc3CNC2=O)C1 (configuration not stated)	i
CC(=O)N1c2ccccc2-c2nnc(SCc3ccccc3)nc2OC1C (configuration not stated)	i
CC(C)n1c(CNC(=O)C[C@H]2NC(=O)c3ccccc3NC2=O)nc2ccccc21	28µM*
Cc1c2cnn(CC(=O)NCc3ccccc3)c(=O)c2c(C)n1Cc1ccccc1	i
O=C(O)c1ccc(COc2ccc(Cl)cc2Cl)cc1	i
N#Cc1c(SCc2ccccc2)cc(SCc2ccccc2)cc1SCc1ccccc1	i
CCCCC(CC)CNC(=O)CCNC(=O)c1ccccc1 (configuration not stated)	i
Cc1ccc2c(c1)N1C(=O)OC[C@@H]1CCN(Cc1cccnc1)C2	i
O=C(CN1CC2CC(C1)[C@H]1CCCC(=O)N1C2)NCCCN1CCCc2ccccc21 (some centres not stated)	14µM*
CC(NC1CCCc2ccccc21)C(=O)c1c[nH]c2ccccc12 (configuration not stated)	i
O=C(NCc1ccc(F)cc1)c1nc(-c2cccc(F)c2)c2cnccn12	i
Cc1nnnn1CC(=O)NCc1cccnc1N(C)CCc1ccccn1	i
CC(NC(=O)c1ccc2c(c1)NC(=O)CS2)c1ccco1 (configuration not stated)	i
CCOCCCNC(=O)CS(=O)Cc1nc(-c2cccc(C)c2)oc1C (configuration not stated)	i
O=c1c2c(nc3cc(-c4ccccc4)[nH]n13)CN(S(=O)(=O)c1cccs1)CC2	i
CC(C)NC(=O)c1nc(-c2cccc(F)c2)c2cnccn12	32µM*
O=C(Nc1cccc2ccccc12)O[C@@H]1CO[C@H]2[C@@H]1OC[C@@H]2NC(=O)N1CCOCC1	i
COc1ccc(-c2nc(SC(C)C(=O)NC(C)(C)C)n[nH]2)c(OC)c1 (configuration not stated)	i
COc1ccc(C(=O)N2CCc3nc(C)nc(-c4ccc(O)cc4)c3C2)cc1	i
CCOc1ccc(NC(=O)c2cnc(N3CCCC3)nc2C)cc1	i
